Experimental data reported in PubChem BioAssay.
Values without a mark were called inactive.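 Rule for the calls, unless noted: active = Her2 level under about 52% in both replicate screens, with viability over 70% of control (limit read from the data); inconclusive = Her2 under the limit in one screen only, or viability under 70%; inactive = Her2 level above the set limit.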

Biological target: Receptor tyrosine-protein kinase erbB-2 (Homo sapiens) (UniProt P04626)
Assay: Her2 expression decrease, cell viability multiplex – SKBR3 breast tumor cells, AlphaScreen, ATP viability, primary screen (AID 461);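 note: lower value means less Her2 protein in the cells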
Settings: 18-24 h, at 10 µM, hits give low values

Chain of Receptor tyrosine-protein kinase erbB-2 (Homo sapiens) (P04626 whole entry, looked up): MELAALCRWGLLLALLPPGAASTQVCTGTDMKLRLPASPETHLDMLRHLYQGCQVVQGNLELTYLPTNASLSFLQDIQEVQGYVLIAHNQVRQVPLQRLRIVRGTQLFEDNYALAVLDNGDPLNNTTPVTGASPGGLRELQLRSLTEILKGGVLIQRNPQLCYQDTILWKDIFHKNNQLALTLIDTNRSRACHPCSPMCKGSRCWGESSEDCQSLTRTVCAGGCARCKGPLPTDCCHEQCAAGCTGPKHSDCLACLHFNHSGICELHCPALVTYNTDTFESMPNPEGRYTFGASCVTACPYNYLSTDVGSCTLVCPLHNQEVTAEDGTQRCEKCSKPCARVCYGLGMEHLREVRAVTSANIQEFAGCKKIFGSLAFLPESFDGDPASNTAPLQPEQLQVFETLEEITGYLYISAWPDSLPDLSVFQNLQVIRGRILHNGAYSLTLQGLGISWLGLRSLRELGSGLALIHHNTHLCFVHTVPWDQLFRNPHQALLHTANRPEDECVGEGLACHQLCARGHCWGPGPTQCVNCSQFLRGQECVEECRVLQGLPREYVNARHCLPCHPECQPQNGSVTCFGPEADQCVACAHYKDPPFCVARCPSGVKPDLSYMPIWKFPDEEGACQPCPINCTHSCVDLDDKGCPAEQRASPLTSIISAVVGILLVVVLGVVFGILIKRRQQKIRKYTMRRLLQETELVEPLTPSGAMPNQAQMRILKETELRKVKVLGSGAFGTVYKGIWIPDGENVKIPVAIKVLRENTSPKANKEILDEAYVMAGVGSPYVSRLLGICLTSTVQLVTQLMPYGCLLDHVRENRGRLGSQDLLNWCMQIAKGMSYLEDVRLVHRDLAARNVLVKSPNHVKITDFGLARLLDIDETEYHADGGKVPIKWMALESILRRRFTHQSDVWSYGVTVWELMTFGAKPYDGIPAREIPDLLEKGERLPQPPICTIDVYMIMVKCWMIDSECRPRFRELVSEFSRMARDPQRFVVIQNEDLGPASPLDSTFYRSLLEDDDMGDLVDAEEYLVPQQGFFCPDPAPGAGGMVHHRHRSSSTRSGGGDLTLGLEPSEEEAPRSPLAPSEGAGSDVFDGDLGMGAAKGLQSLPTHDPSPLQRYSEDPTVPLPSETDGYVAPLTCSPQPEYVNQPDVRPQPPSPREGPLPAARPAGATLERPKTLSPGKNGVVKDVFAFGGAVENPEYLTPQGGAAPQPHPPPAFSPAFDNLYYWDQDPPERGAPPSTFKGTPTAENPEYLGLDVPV

| SMILES | Her2 level |
| --- | --- |
| CC(C)(C)C(O)C(Oc1ccc(Cl)cc1)n1cncn1 (stereo not given) | 83.5% |
| COc1cc(/C=N/n2cnnc2)ccc1OC(=O)N(C)C | 96.5% |
| Nc1ccnn1C1CCNCC1 | 105% |
| COC(=O)c1c(C)n(Cc2ccc3c(c2)OCO3)c2ccc(O)cc12 | 95% |
| O=C(c1ccc(CS(=O)(=O)c2ccccc2)o1)N1CCC2(CC1)OCCO2 | 112% |
| COc1cc(C2NCc3ccccc3-n3cccc32)ccc1O (stereo not given) | 102% |
| COc1ccc(CN2CCN(C(=O)Cc3ccccc3)CC2)c(OC)c1 | 90% |
| CC(C)OC(=O)c1c(N)n(CC2CCCO2)c2nc3ccccc3nc12 (stereo not given) | 92.5% |
| O=C(c1sc2ccccc2c1Cl)N1CCC2(CC1)OCCO2 | 136% |
| CSc1ccc(C(=O)C(C)(C)N2CCOCC2)cc1 | 107% |
| CCCCCCC(N)CC(=O)O (stereo not given) | 122% |
| CC(C)(C)OC(=O)c1c(N)n(Cc2ccco2)c2nc3ccccc3nc12 | 76% |
| c1cncc(CNC2=NCCCCC2)c1 | 106% |
| COc1ccccc1-n1c(O)c(C=NCc2ccc3c(c2)OCO3)c(=O)[nH]c1=O | 91.5% |
| O=C(CCCOc1ccc(Cl)cc1Cl)N1CCC2(CC1)OCCO2 | 96.5% |
| Cc1oc2ccc(OC(=O)N(C)C)cc2c1C(=O)OC(C)C | 87.5% |
| Oc1ccc(C2NCc3ccccc3-n3cccc32)cc1Cl (stereo not given) | 74.5% |
| O=c1[nH]c(=O)n(-c2ccc(F)cc2)c(O)c1C=Nc1ccccc1N1CCCC1 | 105% |
| CCOC(=O)C1CCCCC12C(C#N)=C(N)Oc1n[nH]c(C)c12 (stereo not given) | 94.5% |
| COCCOC(=O)C1=C(N)Oc2c(c(=O)oc3ccccc23)C1c1ccncc1 (stereo not given) | 72% |

| SMILES | Her2 level |
| --- | --- |
| CCN1CCN(c2ncnc3ccc(Br)cc23)CC1 | 110% |
| CCOP(=S)(OCC)c1ccc(N(C)C)cc1 | 104% |
| NC(=O)CSP(=O)(c1ccccc1)c1ccccc1 | 118% |
| Nc1ccc(C2(c3ccc(N)cc3)CN3CCC2CC3)cc1 | 88% |
| CN(C)c1cc(N)c2c(n1)CCC2 (tested in a mixture with another compound) | 134% |
| CCOc1ccc(-n2c(O)c(C=NCCN3CCNCC3)c(=O)[nH]c2=O)cc1 | 77.5% |
| CC(=NCCCO)c1c(O)n(Cc2ccccc2)c(=O)[nH]c1=O | 94% |
| Cc1cc(N2C(=O)C3CCCN3C2c2cccc(Cl)c2)no1 (stereo not given) | 96.5% |
| COc1ccc(S(=O)(=O)NC(CC(=O)N2CCC3(CC2)OCCO3)c2ccco2)cc1 (stereo not given) | 106% |
| COc1ccccc1N1CCN(Cc2c(F)cccc2F)CC1 | 88.5% |
| CSc1ccc(CNC2CN3CCC2CC3)cc1 (stereo not given) | 93.5% |
| Cc1ccc(C)c(NC2=NCCCS2)c1 | 89.5% |
| CC1=C(C(=O)OC(C)C)[C@]2(C(=O)N(CC(N)=O)c3ccccc32)C(C#N)=C(N)O1 | 85.5% |
| CCCCn1c(O)c(C(C)=NCCc2ccccc2)c(=O)[nH]c1=O | 89.5% |
| O=C1C2CCCN2C(c2ccc(Cl)c(Cl)c2)N1c1ccccn1 (stereo not given) | 102% |
| COC(=O)CC1(Cc2ccccc2)C(=O)NC(=O)NC1=O | 96.5% |
| Cc1ccc(S(=O)(=O)Cc2ccc(C(=O)N3CCC4(CC3)OCCO4)o2)cc1 | 104% |
| O=C1CC(N2CCC(n3c(=O)[nH]c4ccccc43)CC2)C(=O)N1c1ccc(F)cc1 (stereo not given) | 67.5% |
| CCOc1cc2[nH]c(=S)n(CCCC(=O)N3CCC4(CC3)OCCO4)c(=O)c2cc1OCC | 85.5% |
| CC(=NCc1ccc2c(c1)OCO2)c1c(O)n(C)c(=O)n(C)c1=O | 90% |

System: not listed separately
Assay: reduced viability of SK-BR-3 breast cancer cells – cell-based, 24 h, human, pilot screen (AID 572;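 active = viability at or below 10% of carrier control in both of two separate runs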;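 note: compound exposure lasted between 18 and 24 h rather than exactly 24 h; 100% = carrier-treated control wells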)
Settings: SK-BR-3 viability, CellTiter-Glo luminescence, at 10 µM, hits give low values

| SMILES | viability |
| --- | --- |
| CC(C)(C)C(O)C(Oc1ccc(Cl)cc1)n1cncn1 (stereo not given) | 86.5% |
| COc1cc(/C=N/n2cnnc2)ccc1OC(=O)N(C)C | 97% |
| Nc1ccnn1C1CCNCC1 | 88.5% |
| COC(=O)c1c(C)n(Cc2ccc3c(c2)OCO3)c2ccc(O)cc12 | 116% |
| O=C(c1ccc(CS(=O)(=O)c2ccccc2)o1)N1CCC2(CC1)OCCO2 | 90% |
| COc1cc(C2NCc3ccccc3-n3cccc32)ccc1O (stereo not given) | 104% |
| COc1ccc(CN2CCN(C(=O)Cc3ccccc3)CC2)c(OC)c1 | 93% |
| CC(C)OC(=O)c1c(N)n(CC2CCCO2)c2nc3ccccc3nc12 (stereo not given) | 86.5% |
| O=C(c1sc2ccccc2c1Cl)N1CCC2(CC1)OCCO2 | 90.5% |
| CSc1ccc(C(=O)C(C)(C)N2CCOCC2)cc1 | 106% |
| CCCCCCC(N)CC(=O)O (stereo not given) | 106% |
| CC(C)(C)OC(=O)c1c(N)n(Cc2ccco2)c2nc3ccccc3nc12 | 98.5% |
| c1cncc(CNC2=NCCCCC2)c1 | 80.5% |
| COc1ccccc1-n1c(O)c(C=NCc2ccc3c(c2)OCO3)c(=O)[nH]c1=O | 93.5% |
| O=C(CCCOc1ccc(Cl)cc1Cl)N1CCC2(CC1)OCCO2 | 106% |
| Cc1oc2ccc(OC(=O)N(C)C)cc2c1C(=O)OC(C)C | 96% |
| Oc1ccc(C2NCc3ccccc3-n3cccc32)cc1Cl (stereo not given) | 98.5% |
| O=c1[nH]c(=O)n(-c2ccc(F)cc2)c(O)c1C=Nc1ccccc1N1CCCC1 | 97.5% |
| CCOC(=O)C1CCCCC12C(C#N)=C(N)Oc1n[nH]c(C)c12 (stereo not given) | 91.5% |
| COCCOC(=O)C1=C(N)Oc2c(c(=O)oc3ccccc23)C1c1ccncc1 (stereo not given) | 122% |

| SMILES | viability |
| --- | --- |
| CCN1CCN(c2ncnc3ccc(Br)cc23)CC1 | 100% |
| CCOP(=S)(OCC)c1ccc(N(C)C)cc1 | 92.5% |
| NC(=O)CSP(=O)(c1ccccc1)c1ccccc1 | 94% |
| Nc1ccc(C2(c3ccc(N)cc3)CN3CCC2CC3)cc1 | 120% |
| CN(C)c1cc(N)c2c(n1)CCC2 (tested in a mixture with another compound) | 113% |
| CCOc1ccc(-n2c(O)c(C=NCCN3CCNCC3)c(=O)[nH]c2=O)cc1 | 102% |
| CC(=NCCCO)c1c(O)n(Cc2ccccc2)c(=O)[nH]c1=O | 95% |
| Cc1cc(N2C(=O)C3CCCN3C2c2cccc(Cl)c2)no1 (stereo not given) | 95% |
| COc1ccc(S(=O)(=O)NC(CC(=O)N2CCC3(CC2)OCCO3)c2ccco2)cc1 (stereo not given) | 134% |
| COc1ccccc1N1CCN(Cc2c(F)cccc2F)CC1 | 89% |
| CSc1ccc(CNC2CN3CCC2CC3)cc1 (stereo not given) | 89.5% |
| Cc1ccc(C)c(NC2=NCCCS2)c1 | 108% |
| CC1=C(C(=O)OC(C)C)[C@]2(C(=O)N(CC(N)=O)c3ccccc32)C(C#N)=C(N)O1 | 92% |
| CCCCn1c(O)c(C(C)=NCCc2ccccc2)c(=O)[nH]c1=O | 88.5% |
| O=C1C2CCCN2C(c2ccc(Cl)c(Cl)c2)N1c1ccccn1 (stereo not given) | 128% |
| COC(=O)CC1(Cc2ccccc2)C(=O)NC(=O)NC1=O | 92.5% |
| Cc1ccc(S(=O)(=O)Cc2ccc(C(=O)N3CCC4(CC3)OCCO4)o2)cc1 | 75% |
| O=C1CC(N2CCC(n3c(=O)[nH]c4ccccc43)CC2)C(=O)N1c1ccc(F)cc1 (stereo not given) | 93.5% |
| CCOc1cc2[nH]c(=S)n(CCCC(=O)N3CCC4(CC3)OCCO4)c(=O)c2cc1OCC | 88.5% |
| CC(=NCc1ccc2c(c1)OCO2)c1c(O)n(C)c(=O)n(C)c1=O | 94% |
